# Legend:
# Experiment in all cases: PBM binding z-score (relative to random genomic background probes); higher = stronger binding; sequences stand for … in GC…GCGATTGACAGCGTAGAATGAAGG
# [1] = test system: PPARg:RXRa DBDmut IVT, anti-RXR (DBD mutation: RXRa K156A/R161A, NR concentration 270 nM, RXRa partner concentration 90 nM)
# Method in brief: (§1)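 Binding z-scores were set against random background probes. The data came from custom Agilent 4×180K protein-binding microarrays carrying double-stranded probes with 34-nt variable regions, incubated 1 h with ligand-free nuclear receptor dimers. Partner-specific antibodies detected binding, and scanned fluorescence was regression-normalized.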
# [2] = test system: PPARg:RXRa IVT, anti-PPARg (NR concentration 270 nM, RXRa partner concentration 90 nM)
# Method in brief: as §1
# [3] = test system: PPARg DBDmut:RXRa IVT, anti-PPARg (DBD mutation: PPARg1 K132A/R137A, NR concentration 270 nM, RXRa partner concentration 90 nM)
# Method in brief: as §1
# [4] = test system: PPARg DBDmut IVT, anti-PPARg (DBD mutation: PPARg1 K132A/R137A, NR concentration 270 nM)
# Method in brief: as §1
# [5] = test system: PPARg homodimer (NR concentration 180 nM)
# Method in brief: as §1
# [6] = test system: PXR:RXRa (NR concentration 270 nM, RXRa partner concentration 90 nM)
# Method in brief: as §1
# [7] = test system: PXR homodimer (NR concentration 270 nM)
# Method in brief: as §1
# [8] = test system: RARa:RXR (NR concentration 270 nM, RXRa partner concentration 90 nM)
# Method in brief: as §1
# [9] = test system: RARa homodimer (NR concentration 270 nM)
# Method in brief: as §1
# [10] = test system: RARb:RXRa (NR concentration 270 nM, RXRa partner concentration 90 nM)
# Method in brief: as §1
Sequence,PBM binding z-score [1],PBM binding z-score [2],PBM binding z-score [3],PBM binding z-score [4],PBM binding z-score [5],PBM binding z-score [6],PBM binding z-score [7],PBM binding z-score [8],PBM binding z-score [9],PBM binding z-score [10]
GGAACGAGAGCAAGTTGATAGCAGAGTTTGATGG,0.286,-0.607,-0.891,-0.825,-0.674,-0.482,0.00313,-0.584,-0.345,-0.427
CCTTACGGGTCAACGTTATAGCACGGGTGGTACG,2,3.53,0.108,-0.133,1.79,3.18,-0.188,3.99,0.25,4.13
CCGACTGGGGCAAGGTTACCATAACGCACAGCCA,3.29,3.67,-0.449,-0.891,0.674,0.267,-0.266,0.99,0.394,1.75
GCATATAGGTAACACAAGGTGAAAGTCCGATTGT,5.29,4.7,0.827,0.927,0.275,0.74,-0.11,1.25,0.102,0.856
TCGCCTAGGTCATTCAGGGGCCAGTATAGAAAGC,2.54,2.19,-0.243,-0.908,1.82,2.3,-0.0121,3.36,-0.254,3.96
CCTTACGGGTCACTGACAGGTTATAGAATTTGGA,3.42,3.6,1.19,0.387,2.22,3.68,0.414,4.32,1.29,3.93
CCTACTGGGCCACGAAAGGTTATTGATTCAGTGA,5.07,5.34,0.351,-0.129,0.506,1.43,0.179,1.78,0.179,1.39
ACTATTACTTGAGACGAGGGCAACCGATAGGTTG,0.899,1.15,0.818,1.3,1.24,0.601,0.904,0.426,1.54,1.3
TCATATAGGTAAATGCTAGGTTAAAGTCCGATCT,3.88,2.47,1.36,1.02,1.14,0.98,0.768,1.29,1.88,0.735
ATCGAAAGGTCGACGAGGTGAGCATACACCGTTT,0.211,2.48,1.06,0.825,1.88,2.91,0.446,3.9,0.74,3.9
CCTCGGAGGACAACAGGAGGTCAGACCTGCCAGA,0.294,0.546,-0.564,-0.997,1.43,2.11,0.241,2.19,0.183,2.89
CAAACTAGGTCTCGAAAGGTCAAAGTCGAATGAC,5.54,5.71,2.45,0.645,3.86,5.61,2.13,6.33,2.57,4.4
GGAACGAGGGCAAAGTTGATAGTATCTGTCGACG,3.79,4.43,0.556,-0.544,0.557,1.12,0.156,1.66,-0.123,2.22
CCTACTGGGCCAAATGTCATTGATTCCAATGCTC,4.77,4.36,0.17,0.471,0.28,-0.184,-0.329,0.0171,-0.233,0.654
CGTCCAAGGTCTATGCTAGGTCAGTGAAAGCATT,0.0727,0.505,-1.49,-0.699,0.128,0.421,-0.113,1.03,0.289,1.62
CCAGACAGGTGAAAGGTAACACAGTCTGGTACGC,2.09,3.4,-0.472,-0.499,0.837,1.29,-0.0519,1.69,0.436,1.36
CCTACTTGGTCAAGGTCACACACGCTATAGGTAC,2.5,3.56,0.858,1.02,3.34,4.31,1.72,4.29,2.21,4.18
AGAACGAGGGCAATGAGTTGTTAGCACGGGTGGC,3.51,2.66,0.326,-0.308,-0.355,0.859,1.26,0.0367,-0.253,2.13
CTACCAAGGTGAACAAGGTCGTTGATTACTATTC,2.26,2.58,0.576,0.29,0.831,2.96,1.95,2.45,0.346,2.16
CAAACTAGGTCACCGGAACGTCAAAGTCCGCATG,8.6,8.71,3.6,1.58,2.42,1.83,0.254,2.67,0.352,4.31
CCTTACGGGTCACTCCAGGTTATAGCATCGGAGT,2.98,3.86,-0.0737,-0.285,1.64,4.79,0.216,3.49,0.27,3.6
TCTTGTAGATCAAGCAGGATAAGAAAGCCTGAGT,1.53,0.265,0.695,0.533,0.027,-0.0334,0.538,0.108,0.37,-0.349
TTACCACGGTGAGCTGAGGTCGTTGATCCAACTC,-0.205,0.363,-0.296,-0.157,-0.455,2.07,0.241,1.07,-0.639,0.544
ACTAGCAGGCCAAGTGTCACTCAAGATTAGTCCG,1.36,1.14,-0.753,-0.466,-0.0608,-0.239,-0.525,0.0332,-0.483,0.887
